# Measured values taken from PubChem BioAssay (NCI).
# The panel holds about 83,000 compounds, 20% with a hit somewhere; the sample as a whole holds those more often.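 Interpretation: 100, growth as untreated; towards 0, rising growth inhibition; 0, no net growth; 0 to -100, cell death. Compounds scoring below 10 were considered active.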 Values without a mark were called inactive. Activity calls are given as the source filed them.
# How the values were obtained:
# Assay in all cases: NCI-60 one-dose screen, 48 h (100 = growth as untreated, 0 = no growth, -100 = all killed)
# Conditions in all cases: 10 µM unless noted
# DU-145 prostate = system: DU-145 prostate
# K-562 leukemia = system: K-562 leukemia
# MALME-3M melanoma = system: MALME-3M melanoma
# MDA-MB-231 breast = system: MDA-MB-231 breast
# RXF 393 renal = system: RXF 393 renal
# SF-268 CNS = system: SF-268 CNS
# SF-295 CNS = system: SF-295 CNS
# SF-539 CNS = system: SF-539 CNS
# UACC-257 melanoma = system: UACC-257 melanoma
# M14 melanoma = system: M14 melanoma
Compound,growth (DU-145 prostate),growth (K-562 leukemia),growth (MALME-3M melanoma),growth (MDA-MB-231 breast),growth (RXF 393 renal),growth (SF-268 CNS),growth (SF-295 CNS),growth (SF-539 CNS),growth (UACC-257 melanoma),growth (M14 melanoma)
CCc1cc(OC(=O)N2CCN(CCC(C)(COC(C)(C)C)COC(C)(C)C)CC2)ccc1Nc1cc(-c2ccc(-n3cccn3)cc2)[nH]n1,84%,52.1%,89.7%,83.5%,41%,73.8%,85.1%,88.8%,92.9%,97.6%
COc1ccc(OC)c(NC(=O)CCCCCCNC(=O)C(O)(O)C(F)(F)F)c1,34.9%,19.4%,24.9%,61.6%,1.79% (active),55%,20.6%,46%,41.2%,46.8%
O=C1[C@@H]2Cc3c([nH]c4ccccc34)[C@@H](c3ccc(Cl)cc3)N2C(=O)CN1C1CCN(Cc2ccccc2)CC1,57.5%,3.54% (active),79.6%,64.2%,50.3%,48%,85.2%,72.7%,75.8%,7.82% (active)
Cc1[nH]c(C(=O)Nc2ccccc2OCc2cccc(C(=O)NC3CCNC3)c2)c(Cl)c1Cl (stereo not given),-84.8% (active),0.128% (active),74.2%,-57.8% (active),78.8%,74.8%,-85% (active),-75.6% (active),103%,24.1%
CCN(CC)c1ccc(/C=N/NC(=O)c2ccc(NS(C)(=O)=O)cc2)c(O)c1,31.3%,14.2%,4.46% (active),38.4%,-9.12% (active),22.7%,9.79% (active),7.08% (active),-6.91% (active),0.206% (active)
Clc1ccc2[nH]cc(-c3cncn3CCc3ccc4c(c3)OCO4)c2c1,86.3%,48.8%,75.5%,65.8%,54.7%,66.5%,58.4%,83.8%,57.5%,78.8%
Cc1ccc2c(n1)C(=O)C(Cl)=C(Nc1ccccc1C(=O)OC(C)(C)C)C2=O,-56.2% (active),-15.7% (active),-45.9% (active),55.5%,-81.7% (active),79.6%,91.8%,83.1%,-63.5% (active),-10.6% (active)
NCCNC(=O)c1cccc(COc2ccccc2NC(=O)c2cc(Br)c(Br)[nH]2)c1,96.3%,-16.3% (active),98.9%,91.4%,93.4%,61.9%,88.3%,96.2%,116%,102%
C#C[C@]1(O)CC[C@H]2[C@@H]3CC=C4c5sc(Nc6cc(C)cc(C)c6)nc5CC[C@]4(C)[C@H]3CC[C@@]21C,45.4%,0.356% (active),-4.28% (active),33.5%,-77.2% (active),22.3%,-71.7% (active),-47.7% (active),16%,-60.2% (active)
NC(=O)c1c(NC(=O)c2ccc(C(F)(F)F)cc2)sc2c1CCC(=O)C2,59%,7.94% (active),-22.4% (active),-14.5% (active),-5.39% (active),13.2%,4.24% (active),-74.3% (active),-18% (active),-22% (active)
Cn1ncc2c(C(=O)c3ccc(F)cc3)nc(C(C)(C)C)nc21,102%,104%,89.7%,102%,94.1%,97.3%,99.6%,97.1%,94.3%,100%
CCc1cc(O)ccc1Nc1cc(-c2ccc(-n3cccn3)cc2)[nH]n1,71.5%,18.9%,110%,92.9%,108%,66%,36.5%,79.4%,70%,47.4%
CCOC(=O)c1ccc(NC2=C(Cl)C(=O)c3nc(C)ccc3C2=O)cc1,91%,7.29% (active),11.7%,77.4%,45.6%,70.8%,65%,54.3%,44.2%,52.4%
CC(C)[C@H]1c2[nH]c3ccccc3c2C[C@H]2C(=O)N(CCCCCCC(=O)NO)CC(=O)N12,92.4%,60.6%,31.1%,92.5%,87%,107%,95.2%,73.6%,57.7%,82.2%
Cc1cccc(N2CCN(C3=C(Cl)C(=O)c4ncccc4C3=O)CC2)c1,44.7%,9.9% (active),24.4%,84.8%,52.2%,82.9%,101%,92.1%,61.5%,75.3%
Cc1[nH]c(C(=O)Nc2ccc(C(N)=O)cc2N2CCOC(C)C2)c(Cl)c1Cl (stereo not given),104%,92.2%,99.1%,95.7%,102%,98.8%,103%,95.7%,108%,101%
O=C(CCCCCCNC(=O)C(O)(O)C(F)(F)F)Nc1ccc(Br)cc1,0.633% (active),15.2%,10.1%,28.4%,-38.1% (active),8.01% (active),-25.3% (active),18.5%,15.5%,25.1%
COc1ccc(/C=N/NC(=O)CSc2nc(-c3cnccn3)cc(-c3cccs3)c2C#N)cc1,61.7%,79.5%,91.9%,70.5%,39.7%,83.5%,80.3%,39.1%,95.9%,77.4%
CC(C)(C)OC(=O)NCc1ccc(CNc2c([N+](=O)[O-])cnc3ccccc23)cc1,77.4%,28.5%,86.4%,72.8%,105%,77%,33.4%,82.8%,49%,76%
CCOC(=O)c1cccnc1Nc1ccc(NC(=O)Nc2ccc(Cl)c(C(F)(F)F)c2)cc1,32.6%,13.4%,51.4%,95.8%,93.7%,73.5%,9.85% (active),75.6%,58%,42.7%
COc1ccc(OC)c(CCn2cncc2-c2c[nH]c3ccc(Cl)cc23)c1,60.5%,15.8%,45.9%,62.6%,62.8%,50.5%,28.9%,71.6%,23%,48.4%
CN1CCN(Cc2ccc(NC(=O)c3cncc(C#Cc4cnc5ccc(N6CCOCC6)nn45)c3)cc2C(F)(F)F)CC1,-84.7% (active),-0.943% (active),-86.2% (active),-56.4% (active),-77.9% (active),-62.1% (active),-84.8% (active),-90.8% (active),-29.5% (active),-74.4% (active)
O=C1[C@H]2Cc3c([nH]c4ccccc34)[C@H](c3ccc(Br)cc3)N2C(=O)CN1C1CCN(CC2CCCCC2)CC1,79.4%,6.13% (active),72.5%,76.5%,62.6%,66.8%,113%,75.3%,97.4%,-17.4% (active)
COc1ccc(/C=N/NC(=O)CSc2nc(-c3cnccn3)cc(-c3cccs3)c2C#N)cc1OC,100%,95.5%,69.1%,50.1%,-12.9% (active),70.5%,83.1%,36.7%,91.7%,77.5%
CC(=C(c1ccc(OCCN2CCCC2)cc1)c1ccc(OCCN2CCCC2)cc1)c1ccc(Cl)cc1,25.8%,-43.6% (active),-85.9% (active),-68.1% (active),-74.7% (active),-23.1% (active),-63.7% (active),-87.1% (active),-73.6% (active),-84.5% (active)
Oc1[nH]c2ccc(Cl)cc2c1N=Nc1nc(N=Nc2c(O)[nH]c3ccc(Cl)cc23)nc(N2CCOCC2)n1,88.4%,32.9%,56.4%,36.3%,13.7%,49.1%,45.7%,16%,82%,77.5%
O=C(/C=C/c1ccccc1)c1cccc(O)c1,105%,71.6%,104%,105%,92.4%,104%,98.3%,103%,101%,95.1%
